# In PubChem BioAssay (Tox21):
# Where “and” joins values, the source holds several entries; their conditions need not be identical. Equal entries are not always repeated. Inconclusive results are not listed. Entries that show only a call come without a potency. More than one record can exist for a structure, and the calls need not agree. Calls of active or inactive are those of the source. Unless noted, calls come from the whole dose curve; as a rule, active = well fitted curve in the direction sought with a large enough effect in the repeat runs; inconclusive = weak or mixed curves; inactive = no such curve, though single readings can be large; an effect the other way counts as inactive or inconclusive.
# Key:
# [1] = qHTS assay to identify small molecule antagonists of the constitutive androstane receptor (CAR) signaling pathway - cell viability counter screen (AID 1224837); note: nearly all actives have a fitted effect of over 45% in size; note: potency is the fitted concentration of half-maximal effect
# Summary of the method: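 HepG2 cells stably expressing hCAR and a CYP2B6-2.2kb reporter were plated and pre-incubated 4 hr at 37 C/5% CO2, then given compounds at 15 concentrations plus 50 nM CITCO (final). After 23 hr, viability was read by CellTiter-Fluor fluorescence.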
# [2] = molecular target: Nuclear receptor subfamily 1 group I member 3 (Homo sapiens) (UniProt Q14994); test: qHTS assay to identify small molecule antagonists of the constitutive androstane receptor (CAR) signaling pathway (AID 1224838); note: nearly all actives have a fitted effect of over 40% in size
# Nuclear receptor subfamily 1 group I member 3 (Homo sapiens), sequence (Q14994 whole entry, looked up): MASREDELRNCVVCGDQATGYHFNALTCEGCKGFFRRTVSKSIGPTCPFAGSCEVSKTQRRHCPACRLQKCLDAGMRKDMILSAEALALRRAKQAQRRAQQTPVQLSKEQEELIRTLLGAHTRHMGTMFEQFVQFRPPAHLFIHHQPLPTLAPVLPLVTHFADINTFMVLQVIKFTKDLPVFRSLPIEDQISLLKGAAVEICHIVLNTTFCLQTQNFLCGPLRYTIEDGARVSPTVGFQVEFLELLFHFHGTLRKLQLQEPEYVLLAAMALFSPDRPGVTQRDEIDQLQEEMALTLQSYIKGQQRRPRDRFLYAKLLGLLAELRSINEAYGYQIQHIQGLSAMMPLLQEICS
# Summary of the method: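 HepG2 cells stably co-transfected with hCAR and a CYP2B6-2.2kb luciferase reporter were seeded 4 h before compound addition at 15 concentrations. Cells were stimulated with 50 nM CITCO (final) for 24 h at 37 C; luciferase luminescence was then read.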
# [3] = molecular target: Nuclear receptor subfamily 1 group I member 3 (Homo sapiens) (UniProt Q14994); test: qHTS assay to identify small molecule agonists of the constitutive androstane receptor (CAR) signaling pathway (AID 1224839);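 note: HepG2 cells stably carrying human CAR and a CYP2B6 luciferase reporter; nearly all actives have a fitted effect of over 15% in size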
# Summary of the method: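 In this screen, CAR-driven CYP2B6 promoter activity is measured by luminescence in HepG2-CYP2B6-hCAR cells after 24 h with test compounds and 0.75 uM PK11195 (final concentration).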
# [4] = molecular target: Thyrotropin receptor (Homo sapiens) (UniProt P16473); test: qHTS assay to identify small molecule agonists of the thyroid stimulating hormone receptor (TSHR) signaling pathway (AID 1224843; calls by dose curve; note: nearly all actives have a fitted effect of over 45% in size)
# Thyrotropin receptor (Homo sapiens), sequence (P16473 whole entry, looked up): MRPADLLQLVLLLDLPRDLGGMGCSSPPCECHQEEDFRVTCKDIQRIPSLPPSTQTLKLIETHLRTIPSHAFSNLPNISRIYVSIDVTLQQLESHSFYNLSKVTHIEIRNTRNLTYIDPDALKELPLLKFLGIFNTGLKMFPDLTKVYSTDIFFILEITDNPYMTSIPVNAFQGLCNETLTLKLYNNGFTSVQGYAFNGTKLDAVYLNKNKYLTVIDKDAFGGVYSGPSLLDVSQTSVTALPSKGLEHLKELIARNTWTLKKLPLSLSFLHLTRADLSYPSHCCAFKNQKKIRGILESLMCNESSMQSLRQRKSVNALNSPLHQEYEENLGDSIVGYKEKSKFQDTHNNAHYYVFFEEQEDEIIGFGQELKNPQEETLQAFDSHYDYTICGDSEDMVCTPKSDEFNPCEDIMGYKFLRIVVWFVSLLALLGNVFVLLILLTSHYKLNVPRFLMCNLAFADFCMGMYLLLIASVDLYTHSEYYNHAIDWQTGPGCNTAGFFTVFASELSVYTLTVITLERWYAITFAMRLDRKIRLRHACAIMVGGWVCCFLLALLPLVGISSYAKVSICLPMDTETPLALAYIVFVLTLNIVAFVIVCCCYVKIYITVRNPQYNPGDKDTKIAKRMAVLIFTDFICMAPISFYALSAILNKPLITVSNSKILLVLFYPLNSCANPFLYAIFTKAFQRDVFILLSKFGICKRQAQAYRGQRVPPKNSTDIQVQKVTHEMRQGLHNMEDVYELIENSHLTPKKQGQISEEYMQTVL
# Summary of the method: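 Cell line HEK293 with TSHR; density 800/well. Exposure 30 min RT. Readout HTRF cAMP (cAMP-d2/anti-cAMP-cryptate), 1 h RT before reading.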
# [5] = qHTS assay to identify small molecule agonists of the hypoxia (HIF-1) signaling pathway - cell viability counter screen (AID 1224844; calls by dose curve; note: nearly all actives have a fitted effect of over 50% in size)
# Summary of the method: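 HRE-bla ME-180 cells in medium with 0.5% dialyzed FBS were preincubated 5 hrs at 37C, exposed to compounds for 17 hrs, then viability was read as CellTiter-Glo luminescence after 30 min at room temperature, in the reporter wells.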
# [6] = qHTS assay to identify small molecule agonists of the hypoxia (HIF-1) signaling pathway (AID 1224846; active = well fitted activation curve with a large enough effect in the signal ratio in the repeat runs, not every such curve was filed as active; the % refers to the signal ratio)
# Summary of the method: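 HRE-bla ME-180 cells (beta-lactamase reporter under hypoxia response element) were plated at 2,000 cells/well in medium with 0.5% dialyzed FBS, rested 5 hrs, then given compounds in DMSO for 17 hrs at 37C, 5% CO2. Reporter induction was read with CCF4-AM FRET substrate.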
# [7] = qHTS assay to identify small molecule agonists of H2AX - cell viability counter screen (AID 1224847; calls by dose curve; note: top concentration of the series differs between compounds; nearly all actives have a fitted effect of over 30% in size)
# Summary of the method: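 Read-out: CellTiter-Glo luminescence, 30 min RT. Cells: wild-type CHO-K1, 1000/well, 10% FBS, plated overnight at 37C. Treatment: 15 concentrations, 3 hr, 37C, 0.76% DMSO.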
# [8] = qHTS assay to identify small molecule agonists of the estrogen related receptor (ERR) signaling pathway from Tox21 library (AID 1224849; calls by dose curve; note: nearly all actives have a fitted effect of over 15% in size); conditions: ERR reporter cell line, ONE-Glo luciferase, 18 h; at 92.4 µM (top of the series)
# Summary of the method: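 ERR reporter cell line (NTP) seeded, rested 6 h at 37 C/5% CO2, then pinned with Tox21 compounds in DMSO. After 18 h at 37 C, ONE-Glo luciferase luminescence was read following 30 min at room temperature.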
# [9] = qHTS RealTime-Glo MT Cell Viability Assay in HEK293 cells - 32 hour (AID 1224868); note: nearly all actives have a fitted effect of over 50% in size; note: potency is the fitted concentration of half-maximal effect
# Summary of the method: (§1)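 HEK293 cells were seeded at 600 cells/well together with NanoLuc luciferase and cell-permeant prosubstrate, preincubated 5 h at 37 C/5% CO2, then given compound in DMSO by pintool. Luminescence from viable-cell prosubstrate reduction was read repeatedly over 40 h.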
# [10] = A CellTox Green Cytotoxicity Assay to monitor cytotoxicity in HEK293 cells - 0 hour (AID 1224869); note: nearly all actives have a fitted effect of over 50% in size
# Summary of the method: (§2)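 HEK293 cells premixed with CellTox Green dye were seeded at 600 cells/well and left 5 h at 37 C/5% CO2 before pin transfer of 23 nL compound in DMSO. Fluorescence from dye bound to dead-cell DNA was read during 40 h treatment.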
# [11] = qHTS RealTime-Glo MT Cell Viability Assay in HepG2 cells - 40 hour (AID 1224870); note: nearly all actives have a fitted effect of over 50% in size
# Summary of the method: (§3)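 HepG2 cells mixed with RealTime-Glo MT reagents (NanoLuc plus cell-permeant prosubstrate) were seeded at 600 cells/well, incubated 5 h at 37 C/5% CO2, then pinned with compounds in DMSO; nonlytic luminescence tracked viability during 40 h treatment.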
# [12] = A CellTox Green Cytotoxicity Assay to monitor cytotoxicity in HEK293 cells - 40 hour (AID 1224871); note: nearly all actives have a fitted effect of over 45% in size
# Summary of the method: as §2
# [13] = qHTS RealTime-Glo MT Cell Viability Assay in HEK293 cells - 16 hour (AID 1224872)
# Summary of the method: as §1
# [14] = qHTS RealTime-Glo MT Cell Viability Assay in HepG2 cells - 8 hour (AID 1224873); note: nearly all actives have a fitted effect of over 55% in size
# Summary of the method: as §3
# [15] = qHTS RealTime-Glo MT Cell Viability Assay in HEK293 cells - 40 hour (AID 1224874); conditions: RealTime-Glo luminescence; max response: stronger effect = lower value; note: nearly all actives have a fitted effect of over 50% in size; note: potency is the fitted concentration of half-maximal effect
# Summary of the method: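 HEK293 cells mixed with RealTime-Glo reagents (NanoLuc plus cell-permeant prosubstrate) at 600 cells/well, preincubated 5 h at 37 C/5% CO2, then given 23 nL compound in DMSO. Nonlytic luminescence from viable cells was read at 0, 8, 16, 24, 32 and 40 h.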
# [16] = A CellTox Green Cytotoxicity Assay to monitor cytotoxicity in HEK293 cells - 24 hour (AID 1224875); note: nearly all actives have a fitted effect of over 45% in size
# Summary of the method: as §2
# [17] = A CellTox Green Cytotoxicity Assay to monitor cytotoxicity in HepG2 cells - 16 hour (AID 1224876); note: nearly all actives have a fitted effect of over 45% in size
# Summary of the method: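 HepG2 cells were seeded together with the CellTox Green dye at 600 cells/well, left 5 h at 37 C/5% CO2, then given compounds in DMSO. Fluorescence from dye bound to dead-cell DNA was read repeatedly over 40 h of treatment at 37 C.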
# [18] = qHTS assay to identify small molecule antagonists of the estrogen related receptor signaling pathway with the pleiotropic PPARgamma coactivator (PGC) from Tox21 10K library - cell viability counter screen (AID 1224840; active = well fitted cell-killing curve with a large enough effect in the repeat runs, not every such curve was filed as active; note: nearly all actives have a fitted effect of over 40% in size)
# Summary of the method: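 PGC/ERR cells were seeded at 2,000 cells/well and left 6 hours at 37 C/5% CO2 before pin-tool addition of compounds in DMSO. After 17.5 hours at 37 C, CellTiter-Fluor was added and fluorescence read 30 minutes later.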
# [19] = qHTS assay to identify small molecule agonists of H2AX (AID 1224845; active = well fitted activation curve with a large enough effect in the signal ratio in the repeat runs, not every such curve was filed as active; the % refers to the signal ratio)
# Summary of the method: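 Wild-type CHO-K1 cells plated overnight, then exposed 3 hr at 37C to compounds at 15 concentrations (0.76% DMSO). Lysed, then HTRF anti-pH2AX(S139)-cryptate/anti-H2AX-d2 detection after 24 hr at room temperature; emissions 665 and 620 nm.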
# [20] = qHTS RealTime-Glo MT Cell Viability Assay in HepG2 cells - 24 hour (AID 1224867); note: nearly all actives have a fitted effect of over 50% in size
# Summary of the method: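 HepG2 cells were seeded at 600 cells/well together with NanoLuc luciferase and a cell-permeant prosubstrate, preincubated 5 h at 37 C/5% CO2, then pin-dosed with compounds in DMSO. Nonlytic luminescence from viable cells was read at each time point.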
smiles,measurement,setting,value
Nc1cc([N+](=O)[O-])ccc1O,Potency,[1],30.6 µM (active)
same,Potency,[2],inactive
same,Potency,[3],inactive
same,Potency,[4],inactive
same,Potency,[5],inactive
same,outcome,[6],inactive
same,Potency,[7],inactive
same,"activity change, positive = activation",[8],-4.29% (inactive) and 0.807% (inactive)
same,Potency,[9],inactive
same,outcome,[10],inactive
same,outcome,[11],inactive
same,Potency,[12],inactive
same,Potency,[13],inactive
same,outcome,[14],inactive
same,max response,[15],-21.5% (inactive) and -15.3% (inactive)
same,Potency,[16],inactive
same,Potency,[17],inactive
OCCOCCN1CCN(C2=Nc3ccccc3Sc3ccccc32)CC1,Potency,[1],inactive
same,Potency,[18],inactive
same,Potency,[4],inactive
same,Potency,[5],inactive
same,Potency,[19],inactive
same,outcome,[6],inactive
same,Potency,[7],inactive
same,outcome,[20],inactive
same,Potency,[9],inactive
same,outcome,[10],inactive
same,outcome,[11],inactive
same,Potency,[12],inactive
same,Potency,[13],inactive
same,Potency,[15],9.52 µM (active)
same,max response,[15],-19.6% (inactive)
same,Potency,[16],inactive
same,Potency,[17],inactive
CC(C)(C)[C@@H](O)[C@@H](Cc1ccc(Cl)cc1)n1cncn1,Potency,[1],inactive
same,Potency,[18],inactive
same,Potency,[4],inactive
same,Potency,[5],inactive
same,outcome,[6],inactive
same,Potency,[7],inactive
same,outcome,[10],inactive
same,outcome,[11],inactive
same,Potency,[12],inactive
same,Potency,[13],inactive
same,outcome,[14],inactive
same,Potency,[16],inactive
same,Potency,[17],inactive
CCc1cccc(C)c1N,Potency,[1],inactive
same,Potency,[18],inactive
same,Potency,[4],inactive
same,Potency,[5],inactive
same,Potency,[19],inactive
same,outcome,[6],inactive
same,Potency,[7],inactive
same,"activity change, positive = activation",[8],-1.49% (inactive)
same,outcome,[20],inactive
same,Potency,[9],inactive
same,outcome,[10],inactive
same,outcome,[11],inactive
same,Potency,[12],inactive
same,Potency,[13],inactive
same,max response,[15],1.23% (inactive) and 1.97% (inactive)
same,Potency,[16],inactive
same,Potency,[17],inactive
CC1=CCC2CC1C2(C)C (stereo not drawn),Potency,[1],inactive
same,Potency,[18],inactive
same,Potency,[4],inactive
same,Potency,[5],inactive
same,outcome,[6],inactive
same,Potency,[7],inactive
same,outcome,[20],inactive
same,Potency,[9],inactive
same,outcome,[10],inactive
same,outcome,[11],inactive
same,Potency,[12],inactive
same,Potency,[13],inactive
same,outcome,[14],inactive
same,max response,[15],-11.4% (inactive) and 10.5% (inactive)
same,Potency,[16],inactive
same,Potency,[17],inactive
CCCCC(CC)COC(=O)CS (stereo not drawn),Potency,[1],inactive
same,Potency,[18],inactive
same,Potency,[4],inactive
same,Potency,[5],inactive
same,Potency,[19],inactive
same,outcome,[6],inactive
same,Potency,[7],inactive
same,"activity change, positive = activation",[8],-0.266% (inactive) and -15.8% (inactive)
same,Potency,[9],inactive and 17.4 µM (active)
same,outcome,[10],inactive
same,outcome,[11],inactive
same,Potency,[12],inactive
same,Potency,[13],inactive
same,Potency,[15],19.5 µM (active)
same,max response,[15],6.5% (inactive)
same,Potency,[16],inactive
same,Potency,[17],inactive
c1ccc(OCCOc2ccccc2)cc1,Potency,[1],inactive
same,Potency,[2],inactive
same,Potency,[18],inactive
same,Potency,[4],inactive
same,Potency,[5],inactive
same,outcome,[6],inactive
same,Potency,[7],inactive
same,Potency,[9],inactive
same,outcome,[10],inactive
same,outcome,[11],inactive
same,Potency,[12],inactive
same,Potency,[13],inactive
same,outcome,[14],inactive
same,Potency,[16],inactive
same,Potency,[17],inactive
Nc1ccccc1[N+](=O)[O-],Potency,[1],inactive
same,Potency,[18],inactive
same,Potency,[4],inactive
same,Potency,[5],inactive
same,Potency,[19],inactive
same,outcome,[6],inactive
same,Potency,[7],inactive
same,"activity change, positive = activation",[8],9.45% (inactive) and 1.58% (inactive)
same,outcome,[20],inactive
same,Potency,[9],inactive
same,outcome,[10],inactive
same,outcome,[11],inactive
same,Potency,[12],inactive
same,Potency,[13],inactive
same,outcome,[14],inactive
same,Potency,[16],inactive
same,Potency,[17],inactive
CC(c1cc2ccccc2s1)N(O)C(N)=O (stereo not drawn),Potency,[1],inactive
same,Potency,[18],inactive
same,Potency,[5],inactive
same,Potency,[19],inactive
same,outcome,[6],inactive
same,Potency,[7],inactive
same,Potency,[9],inactive
same,outcome,[10],inactive
same,outcome,[11],inactive
same,Potency,[12],inactive
same,Potency,[13],inactive
same,max response,[15],-14.9% (inactive) and -8.57% (inactive)
same,Potency,[16],inactive
same,Potency,[17],inactive
